For assay [1], the target named is Peroxisome proliferator-activated receptor delta (Homo sapiens) (UniProt Q03181). Put plainly: qHTS assay for small molecule agonists of peroxisome proliferator-activated receptor delta signaling (AID 588534).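 Further: 0% = DMSO basal wells and 100% = positive control agonist at 10 µM.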 Put shortly: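 Agonist-mode beta-lactamase reporter readout (CCF4 dye, 2 h at RT) after 18 h at 37 °C exposure to a titration; Hill-equation fitting gave EC50 and maximal response.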
Peroxisome proliferator-activated receptor delta (Homo sapiens), sequence (Q03181 whole entry, looked up): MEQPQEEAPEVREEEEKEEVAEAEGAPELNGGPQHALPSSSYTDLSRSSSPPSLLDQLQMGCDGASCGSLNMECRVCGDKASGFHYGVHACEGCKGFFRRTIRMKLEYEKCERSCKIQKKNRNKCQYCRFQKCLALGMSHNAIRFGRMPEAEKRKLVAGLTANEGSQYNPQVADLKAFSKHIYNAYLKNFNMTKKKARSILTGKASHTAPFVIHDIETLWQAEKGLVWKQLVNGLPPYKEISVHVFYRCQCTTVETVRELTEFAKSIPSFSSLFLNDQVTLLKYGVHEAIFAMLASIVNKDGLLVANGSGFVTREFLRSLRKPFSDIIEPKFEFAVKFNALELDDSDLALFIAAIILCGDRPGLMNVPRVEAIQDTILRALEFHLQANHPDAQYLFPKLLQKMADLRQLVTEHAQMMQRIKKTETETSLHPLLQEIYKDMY
For orientation: In qHTS, concentration-response curves come from the screen itself.

A short description of assay [2]: qHTS assay for small molecule antagonists of peroxisome proliferator-activated receptor delta signaling (AID 588535; active means well fitted inhibition curve with a large enough effect in the signal ratio, with a control signal flat, not every such curve was filed as active; the % refers to the signal ratio;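 on max response: cells co-treated with a PPAR-delta agonist as stimulator during compound exposure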). Particulars: HEK293T PPARd-UAS-bla, beta-lactamase FRET ratio, 18 h; 460 nm channel. The method in brief: (§1)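 Inhibition of PPAR-delta response element-driven beta-lactamase expression is measured in HEK293T cells exposed to a compound titration series for 18 hrs at 37 C. Half-maximal inhibition comes from Hill equation fitting.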

Assay [3] deals with Peroxisome proliferator-activated receptor delta (Homo sapiens) (UniProt Q03181). The description is as above. The method in brief:
as §1

Assay [4] addresses Peroxisome proliferator-activated receptor gamma (Homo sapiens) (UniProt P37231). Put plainly: qHTS assay for small molecule agonists of peroxisome proliferator-activated receptor gamma signaling (AID 588536; active means well fitted curve in the direction sought with a large enough effect in the signal ratio, with a control signal flat, not every such curve was filed as active; the % refers to the signal ratio). Put shortly: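 Using GeneBLAzer HEK293 cells, response was quantified by CCF4 fluorescence and normalized between basal DMSO (0%) and rosiglitazone 2 uM (100%); curves yielded half-maximal stimulation concentration and efficacy.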

For assay [5] the target is unchanged. Put plainly: qHTS assay for small molecule antagonists of peroxisome proliferator-activated receptor gamma signaling (AID 588537; active means well fitted inhibition curve with a large enough effect in the signal ratio, with a control signal flat, not every such curve was filed as active; the % refers to the signal ratio;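 further: reporter cells co-stimulated with 50 nM rosiglitazone agonist during compound treatment; % of control where 0% means no effect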). The method in brief: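 Compounds are tested as concentration series for inhibition of rosiglitazone-driven (50 nM) reporter expression in GeneBLAzer PPAR-gamma-UAS-bla HEK293 cells. After 16 h at 37 C, CCF4 substrate is added for 2 h at room temperature and blue/green fluorescence is measured.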

Assay [6] deals with Vitamin D3 receptor (Homo sapiens) (UniProt P11473). The experiment in a line: qHTS assay for small molecule antagonists of vitamin D receptor signaling (AID 588541).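 Further: receptor activated by calcitriol during compound treatment; series mostly up to about 77 µM; on the % scale 0 is the no-effect control and ±100 the full control effect.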 Put shortly: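 VDR-UAS-bla HEK293T cells (2000/well, 2% charcoal-stripped FBS) were treated with titrated compounds plus 1-alpha,25-dihydroxyvitamin D3 (50 nM or 3 nM final) for 16 h at 37 C. CCF4 beta-lactamase fluorescence was read; Hill fits gave IC50.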
Vitamin D3 receptor (Homo sapiens), sequence (P11473 whole entry, looked up): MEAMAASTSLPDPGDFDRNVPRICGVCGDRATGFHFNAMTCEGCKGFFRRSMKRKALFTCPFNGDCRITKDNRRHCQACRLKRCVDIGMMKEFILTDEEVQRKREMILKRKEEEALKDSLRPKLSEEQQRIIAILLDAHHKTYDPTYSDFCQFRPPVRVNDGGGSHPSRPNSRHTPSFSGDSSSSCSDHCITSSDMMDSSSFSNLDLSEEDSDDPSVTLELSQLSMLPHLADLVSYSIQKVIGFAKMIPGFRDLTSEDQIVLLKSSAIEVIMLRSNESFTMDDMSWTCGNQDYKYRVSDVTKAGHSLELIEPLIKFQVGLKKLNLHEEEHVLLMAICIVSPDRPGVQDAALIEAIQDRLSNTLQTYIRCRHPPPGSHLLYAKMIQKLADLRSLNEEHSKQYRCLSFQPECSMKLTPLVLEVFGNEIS

For assay [7] the target is unchanged. Put plainly: qHTS assay for small molecule agonists of vitamin D receptor signaling (AID 588543). Put shortly:
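GeneBLAzer VDR-UAS-bla HEK293T cells in 2% charcoal-stripped FBS medium were dosed with compound titrations for 16 h at 37 °C; CCF4 β-lactamase readout (405 nm ex, 460/530 nm em). EC50 and efficacy from Hill fits, normalized to 50 nM calcitriol (100%) and DMSO (0%).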

Assay [8] in a line: qHTS assay for small molecule agonists of retinoid X receptor alpha signaling (AID 588544). Conditions: HEK293T RXRa-UAS-bla, beta-lactamase reporter, 18 h; 530 nm emission.
Assay [9] has as its target Retinoic acid receptor RXR-alpha (Homo sapiens) (UniProt P19793). The assay is described as above.
Assay [10] concerns the target Thyroid hormone receptor beta (Homo sapiens) (UniProt P10828). Put plainly: qHTS assay for small molecule agonists of thyroid hormone receptor beta signaling (AID 588545).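 Further: 0% = DMSO only and 100% = 10 nM T3.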 The method in brief:
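TR-UAS-bla-GripTite HEK 293 cells in medium with 2% charcoal/dextran FBS, 0.1 mM NEAA and 1 mM sodium pyruvate were treated with titrated compounds for 18 hrs at 37 C. Beta-lactamase reporter was read with CCF4 dye (ex 405, em 460/530 nm); EC50 from Hill fits.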

Assay [11] can be described thus: qHTS assay for small molecule antagonists of retinoid X receptor alpha signaling (AID 588546; active means well fitted inhibition curve with a large enough effect in the signal ratio, with a control signal flat, not every such curve was filed as active; the % refers to the signal ratio;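 further: cells stimulated with 9-cis-retinoic acid as agonist; on the % scale 0 is the no-effect control and ±100 the full control effect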). Particulars: HEK293T RXRa-UAS-bla, beta-lactamase ratio, antagonist mode; measured here: W530 green channel, cytotoxicity proxy. Put shortly:
(§2)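 Beta-lactamase reporter inhibition, read as CCF4 fluorescence ratio (ex 405, em 460/530 nm) after 2 h at RT. HEK293T UAS-bla cells, 2500/well, were stimulated with 9-cis-RA at 500 or 100 nM final alongside test compound for 18 h at 37 C.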

The target in assay [12] is Retinoic acid receptor RXR-alpha (Homo sapiens) (UniProt P19793). Described as above. Conditions: HEK293T RXRa-UAS-bla, beta-lactamase ratio, antagonist mode. The method in brief:
as §2

Assay [13] deals with Thyroid hormone receptor beta (Homo sapiens) (UniProt P10828). The experiment in a line: qHTS assay for small molecule antagonists of thyroid hormone receptor beta signaling (AID 588547; active means well fitted inhibition curve with a large enough effect in the signal ratio, with a control signal flat, not every such curve was filed as active; the % refers to the signal ratio;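 further: cells stimulated with 0.4 nM T3 agonist during compound exposure; series mostly up to about 77 µM; on the % scale 0 is the no-effect control and ±100 the full control effect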). Conditions: TR-UAS-bla HEK293, beta-lactamase ratio, antagonist mode, 18 h. The method in brief: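 TR-UAS-bla GripTite HEK293 cells in 2% charcoal/dextran FBS medium were preincubated 4 h at 37 C, given compound (0.59 nM to 92 uM) plus 0.4 nM T3 (final) for 18 h, then CCF4 for 2 h at RT; Hill fit gave IC50.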
Thyroid hormone receptor beta (Homo sapiens), sequence (P10828 whole entry, looked up): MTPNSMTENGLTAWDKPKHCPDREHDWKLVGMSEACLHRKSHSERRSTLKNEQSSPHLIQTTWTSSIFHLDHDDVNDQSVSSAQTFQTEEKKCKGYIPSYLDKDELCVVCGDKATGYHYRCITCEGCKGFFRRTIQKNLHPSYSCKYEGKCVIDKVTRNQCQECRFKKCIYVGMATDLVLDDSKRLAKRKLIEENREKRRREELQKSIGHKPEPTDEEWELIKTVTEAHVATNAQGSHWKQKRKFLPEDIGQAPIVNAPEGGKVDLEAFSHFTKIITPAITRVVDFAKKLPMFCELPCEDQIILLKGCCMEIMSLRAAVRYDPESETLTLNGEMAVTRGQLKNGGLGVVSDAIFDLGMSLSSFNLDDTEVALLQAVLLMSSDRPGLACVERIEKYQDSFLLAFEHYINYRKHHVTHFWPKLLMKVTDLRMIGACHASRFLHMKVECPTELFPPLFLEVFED

A short description of assay [14]: qHTS assay for small molecule activators of the nuclear factor-kappa B (NF-kB) signaling pathway (AID 651749; active means well fitted activation curve with a large enough effect in the signal ratio; the % refers to the signal ratio; further: series mostly up to about 77 µM; % of control where 0% means no effect). Conditions: NF-kB-bla ME-180 cells, beta-lactamase FRET ratio, 16 h; activation: stronger effect = higher value. Put shortly: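 Human ME-180 cervical cells with an NF-kB-bla construct; compounds added via 23 nL pin transfer, DMSO as vehicle; incubation 16 hr. Reporter activity measured by FRET disruption.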

Assay [15] is described as follows: qHTS assay for small molecule agonists of the antioxidant response element (ARE) signaling pathway measured by Nrf2-dependant transcriptional activity (AID 720636; active means well fitted curve in the direction sought with a large enough effect in the repeat runs; an effect the other way counts as inactive or inconclusive;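 further: HepG2 cells with an ARE-driven luciferase reporter; % of control where 0% means no effect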). The method in brief: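 First, ARE-luc HepG2 cells attached for 6 hr at 37 C in 1% dialyzed FBS medium. Next, compound or DMSO was added and incubated 16 hr. Finally, ONE-Glo reagent was added and luminescence measured after 30 min.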

Assay [16] in a line: qHTS assay for small molecule agonists of the antioxidant response element (ARE) signaling pathway measured by Nrf2-dependant transcriptional activity - cell viability counter screen (AID 720653; active means well fitted curve in the direction sought with a large enough effect in the repeat runs; an effect the other way counts as inactive or inconclusive; further: on the % scale 0 is the no-effect control and ±100 the full control effect). Particulars: ARE-bla HepG2 viability, CellTiter-Glo ATP luminescence, 16 h; max response: stronger effect = lower value. Put shortly:
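ARE-bla HepG2 cells (2,000/well) rested 5 hrs at 37C/5% CO2, then exposed to compounds in DMSO for 16 hrs. Viability was read in the same wells as intracellular ATP by luminescence, 30 min at room temperature after reagent addition.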

A short description of assay [17]: qHTS assay for cell viability of HEK293 cells (AID 743288; active means well fitted curve in the direction sought with a large enough effect; an effect the other way counts as inactive or inconclusive; further: on the % scale 0 is the no-effect control and ±100 the full control effect; nearly all actives have a fitted effect of over 50% in size). Particulars: ATP luminescence (CellTiter-Glo), 18 h; max response: stronger effect = lower value. Put shortly:
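After 18 h compound exposure at 37 C, parental HEK293 cells (2,000/well) are lysed with CellTiter-Glo and luminescence is read following 30 min at room temperature.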

Assay [18] can be described thus: qHTS assay for cell viability of the p53RE-bla HCT-116 cell line (AID 743292; active means well fitted curve in the direction sought with a large enough effect; an effect the other way counts as inactive or inconclusive; further: on the % scale 0 is the no-effect control and ±100 the full control effect; nearly all actives have a fitted effect of over 55% in size). The method in brief:
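Quantitative high-throughput format: compounds in DMSO were pinned onto p53RE-bla HCT-116 cells (4,000/well) and incubated 16 h at 37 C. Total intracellular ATP, read by CellTiter-Glo luminescence, reflects viable cell number.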

Assay [19] is described as follows: qHTS assay for small molecule agonists of the antioxidant response element (ARE) signaling pathway (AID 651741; active means well fitted activation curve with a large enough effect in the signal ratio; the % refers to the signal ratio; further: % of control where 0% means no effect). The method in brief:
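Reporter: beta-lactamase under ARE, stably in HepG2. Exposure: 16 h, 37 C, compounds delivered in DMSO by pin tool after 5 h cell preincubation. Readout: FRET substrate fluorescence after 2 h at RT.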

A short description of assay [20]: qHTS assay for small molecule activators of the p53 signaling pathway (AID 651743; active means well fitted activation curve with a large enough effect in the signal ratio, not every such curve was filed as active; the % refers to the signal ratio; further: series mostly up to about 92 µM; % of control where 0% means no effect). Particulars: HCT-116 p53RE-bla, beta-lactamase FRET ratio, 16 h; activation: stronger effect = higher value. Put shortly: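 Agonist-mode quantitative HTS in HCT-116 cells carrying a p53-response-element beta-lactamase reporter; 16 h compound treatment at 37 C, then FRET substrate loading for 2 h at room temperature and fluorescence read.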

In assay [21] the target is Peroxisome proliferator-activated receptor alpha (Homo sapiens) (UniProt Q07869). The experiment in a line: qHTS assay for small molecule agonists of the peroxisome proliferator-activated receptor alpha (PPARalpha) signaling pathway (AID 651778; active means well fitted curve in the direction sought with a large enough effect; an effect the other way counts as inactive or inconclusive; further: % of control where 0% means no effect). Conditions: PathHunter PPARalpha complementation, chemiluminescence, 6 h; max response: stronger effect = higher value. Put shortly:
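Cells plated at 2,000/well and held overnight at 37 C, 5% CO2, then compound added by pin tool for 6 hr; after PathHunter detection reagent and 60 min at room temperature, chemiluminescence from enzyme complementation was read.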

In assay [22] the target is Nuclear receptor subfamily 1 group I member 2 (Rattus norvegicus) (UniProt Q9R1A7). Put plainly: qHTS assay for small molecule activators of the rat pregnane X receptor (rPXR) signaling pathway (AID 651751; call rule not given here; further: 0% is about no effect). Particulars: rPXR reporter cells, luciferase (One-Glo), 24 h.
Nuclear receptor subfamily 1 group I member 2 (Rattus norvegicus), sequence (Q9R1A7 whole entry, looked up): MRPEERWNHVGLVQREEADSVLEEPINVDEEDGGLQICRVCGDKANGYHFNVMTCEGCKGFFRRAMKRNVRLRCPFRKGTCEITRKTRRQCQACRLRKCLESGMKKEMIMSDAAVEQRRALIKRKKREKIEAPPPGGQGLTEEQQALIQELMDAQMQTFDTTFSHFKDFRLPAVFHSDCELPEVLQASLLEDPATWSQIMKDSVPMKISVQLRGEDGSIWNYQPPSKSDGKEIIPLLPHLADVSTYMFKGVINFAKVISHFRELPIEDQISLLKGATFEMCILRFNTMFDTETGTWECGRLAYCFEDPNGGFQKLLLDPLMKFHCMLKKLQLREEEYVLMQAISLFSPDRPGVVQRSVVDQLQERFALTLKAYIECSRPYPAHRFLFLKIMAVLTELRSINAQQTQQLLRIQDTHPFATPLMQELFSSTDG
The nature of assay [23]: qHTS assay for small molecule activators of the human pregnane X receptor (PXR) signaling pathway (AID 720659; call rule not given here; further: 0% is about no effect).
The nature of assay [24]: MultiTox-Fluor Cytotoxicity Assay - LYMP1-002 - Dead Cells (AID 960; active means well fitted curve in the direction sought with a large enough effect; an effect the other way counts as inactive or inconclusive; further: potency means the concentration at half of the fitted maximal effect; nearly all actives have a fitted effect of over 60% in size). Put shortly: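 Dead-cell fluorescence (Ex/Em 485/520) after 16 h compound exposure at 37 C of LYMP1-002 lymphoblastoid cells in complete medium; AC50 by Hill equation, with data scaled between DMSO and 15 uM tetraoctylammonium bromide.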

Each structure is given as a SMILES string. Inconclusive results are not listed. Active and inactive are the calls of the source. Unless noted, the call rests on the fitted dose curve.

Peroxisome proliferator-activated receptor gamma (Homo sapiens), sequence (P37231 whole entry, looked up): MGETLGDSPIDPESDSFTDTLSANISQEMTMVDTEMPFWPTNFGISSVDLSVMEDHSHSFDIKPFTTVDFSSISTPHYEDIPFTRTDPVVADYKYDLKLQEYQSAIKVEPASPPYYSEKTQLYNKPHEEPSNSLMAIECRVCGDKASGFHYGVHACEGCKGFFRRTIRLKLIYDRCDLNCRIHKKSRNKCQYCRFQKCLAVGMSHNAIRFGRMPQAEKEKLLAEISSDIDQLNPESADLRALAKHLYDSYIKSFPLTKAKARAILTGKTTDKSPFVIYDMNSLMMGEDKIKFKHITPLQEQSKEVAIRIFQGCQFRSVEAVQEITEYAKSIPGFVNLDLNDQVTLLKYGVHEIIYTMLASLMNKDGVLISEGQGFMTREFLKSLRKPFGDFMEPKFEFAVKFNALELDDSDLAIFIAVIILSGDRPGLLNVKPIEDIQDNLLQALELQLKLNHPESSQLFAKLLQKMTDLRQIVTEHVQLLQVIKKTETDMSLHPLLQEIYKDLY
Retinoic acid receptor RXR-alpha (Homo sapiens), sequence (P19793 whole entry, looked up): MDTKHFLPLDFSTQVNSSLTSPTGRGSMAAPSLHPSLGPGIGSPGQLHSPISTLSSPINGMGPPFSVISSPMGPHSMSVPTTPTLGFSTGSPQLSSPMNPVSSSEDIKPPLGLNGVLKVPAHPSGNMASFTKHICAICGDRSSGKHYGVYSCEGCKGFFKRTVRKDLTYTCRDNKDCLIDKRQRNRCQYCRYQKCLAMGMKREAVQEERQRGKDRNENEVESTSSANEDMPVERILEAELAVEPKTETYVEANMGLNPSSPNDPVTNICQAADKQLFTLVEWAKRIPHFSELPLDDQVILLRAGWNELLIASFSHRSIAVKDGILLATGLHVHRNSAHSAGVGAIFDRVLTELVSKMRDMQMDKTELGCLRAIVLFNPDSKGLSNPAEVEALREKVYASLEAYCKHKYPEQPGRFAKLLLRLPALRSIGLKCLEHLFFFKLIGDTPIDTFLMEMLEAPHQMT
Peroxisome proliferator-activated receptor alpha (Homo sapiens), sequence (Q07869 whole entry, looked up): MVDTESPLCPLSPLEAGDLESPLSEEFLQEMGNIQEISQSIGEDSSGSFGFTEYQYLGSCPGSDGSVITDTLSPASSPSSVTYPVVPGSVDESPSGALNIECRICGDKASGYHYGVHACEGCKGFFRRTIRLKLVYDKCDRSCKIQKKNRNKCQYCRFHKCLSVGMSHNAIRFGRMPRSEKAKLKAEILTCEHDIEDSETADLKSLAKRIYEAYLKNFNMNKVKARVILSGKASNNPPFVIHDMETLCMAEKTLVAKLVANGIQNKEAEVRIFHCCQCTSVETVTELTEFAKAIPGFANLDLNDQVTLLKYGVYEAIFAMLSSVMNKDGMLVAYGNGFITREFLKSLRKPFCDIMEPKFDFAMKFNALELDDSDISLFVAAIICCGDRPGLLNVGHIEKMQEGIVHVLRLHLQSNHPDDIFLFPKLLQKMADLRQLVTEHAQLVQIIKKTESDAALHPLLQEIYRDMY

As to `CCC(C)(CC)c1cc(NC(=O)c2c(OC)cccc2OC)on1`, the call in assay [1] and in [7] was inactive. Further, the max response in [2] is 7.62%; in [8], 12.1%; in [11], 5.81%; in [12], -17.5% (inactive); in assay [16], 10.3% (inactive); in assay [17], -25.2% (inactive). In addition, the Potency result in assay [3], in [4], in assay [5], in assay [6], in assay [9] and in assay [10] was “inactive” in each case. In addition, the Potency result in assay [15] and in [18] was “inactive” in each case. Besides, in [13], the activity change % (negative = inhibition) was 0.364% (inactive). The activation in assay [14] was -0.691% (inactive).
Turning to `CC(=O)Nc1ccccc1C`, the compound was classed as inactive in assay [1].
`Cc1cc(Cl)ccc1N=CN(C)C`: the result in assay [1], in assay [7] and in assay [23] was inactive. The Potency entry in assay [4], in assay [5], in [6], in [9], in assay [19] and in assay [15] was “inactive” in each case. Further, the Potency result in assay [18] is “inactive”. For the same compound, the max response in assay [8] is -2.15%; in assay [11], -3.88%; in assay [21], -0.583% (inactive); in assay [16], -12.3% (inactive); in [17] it was -10.1% (inactive); in assay [22], 1.62% (inactive). Besides, the activation in [20] is 0.7% (inactive).
`CCCCOCCOCCOC(=O)CCCCC(=O)OCCOCCOCCCC`: in assay [1], the call was inactive.
For the compound `COc1ccc(N=[N+]([O-])c2ccc(OC)cc2)cc1`, the Potency in assay [24] was 25.1 µM (active). Besides, the compound was called inactive in assay [1].
For `Cc1c(N)cccc1[N+](=O)[O-]`, the outcome in [1] was inactive.
